± gives the standard deviation of the averaged measurements.
Columns and labels:
Conditions in all cases: concentration: 10 µM; 24 h
HCC1569 [1] = assay: cell number relative to DMSO (% of DMSO); higher = more cells (less growth inhibition / toxicity)
Outline: (§1)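 After 24 h at 37 °C with compounds at 10 µM, in triplicate, HCC1569 and TDF cells were fixed with 3.7% formaldehyde. Immunostaining used a rabbit anti-H1.0 antibody and an AlexaFluor 647 secondary, with DAPI, and six fields per well were imaged at ×10. H1.0 nuclear intensity or cell number is presented as percent of the plate control, from the median of replicates, with HCC1569 values smoothed for positional effects.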

TDF [2] = assay: as above
Outline: as §1

TDF [3] = assay: H1.0 immunofluorescence intensity relative to DMSO (% of DMSO); higher = stronger H1.0 induction, active = 120 or more
Outline: as §1

HCC1569 [4] = assay: H1.0 immunofluorescence intensity relative to DMSO (% of DMSO); higher = stronger H1.0 induction, active = 140 or more
Outline: as §1
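Throughout, for H1.0 immunofluorescence intensity relative to DMSO: TDF is a line of transformed human dermal fibroblasts of mesenchymal origin.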
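Throughout, for cell number relative to DMSO: TDF denotes transformed human dermal fibroblasts of mesenchymal origin.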

Row | Structure (SMILES) | cell number (HCC1569 [1]) | cell number (TDF [2]) | H1.0 immunofluorescence intensity (TDF [3]) | H1.0 immunofluorescence intensity (HCC1569 [4])
1 | Nc1ccc2c3c(cccc13)C(=O)NC2=O [4-Amino-1,8-naphthalimide] | 94.1 | 77.8 | 104 (inactive) | 150 (active)
2 | CCCCc1nc(Cl)c(CO)n1Cc1ccc(-c2ccccc2-c2nnn[n-]2)cc1.[K+] [Losartan potassium] | 102 | 90.1 | 98.1 (inactive) | 102 (inactive)
3 | COc1cc(OC)c2cc(-c3ccncc3)cnc2c1.Cl.Cl [5,7-dimethoxy-3-(4-pyridinyl)quinoline dihydrochloride] | 105 | 102 | 92.4 (inactive) | 105 (inactive)
4 | CCN1CCCC1CNC(=O)c1c(OC)ccc(Br)c1OC (stereo unspecified) [Remoxipride] | 101 | 101 | 96.7 (inactive) | 108 (inactive)
5 | CCCCCCCCC=CCCCCCCCCC(=O)O [10(Z)-Nonadecenoic acid] | 102 | 94.1 | 95.6 (inactive) | 106 (inactive)
6 | CN1CCCC1CCOC(C)(c1ccccc1)c1ccc(Cl)cc1 (stereo unspecified) [Clemastine] | 99.4 | 97.3 | 102 (inactive) | 112 (inactive)
7 | CCNC1CC(C)S(=O)(=O)c2sc(S(N)(=O)=O)cc21.Cl (stereo unspecified) [Dorzolamide.HCl] | 97 | 87.9 | 100 (inactive) | 95.5 (inactive)
8 | CN1CCN2c3ccccc3Cc3ccccc3C2C1.Cl (stereo unspecified) [Mianserin.HCl] | 107 | 112 | 101 (inactive) | 96.2 (inactive)
9 | O=c1c(-c2ccc(O)cc2)coc2cc(O)ccc12 [Daidzein] | 101 ± 2.1 | 107 ± 14 | 92.4 (inactive) | 94.6 (inactive)
10 | CCCCCCCCC=CCCCCCCCCCCC(=O)O [12(Z) Heneicosenoic acid] | 103 | 98 | 95.5 (inactive) | 115 (inactive)
11 | O=C(CCCN1CC=C(n2c(=O)[nH]c3ccccc32)CC1)c1ccc(F)cc1 [Droperidol] | 107 | 98.1 | 91.1 (inactive) | 89.2 (inactive)
12 | COc1ccc2cc(CCC(C)=O)ccc2c1 [Nabumetone] | 107 | 97.4 | 93.8 (inactive) | 111 (inactive)
13 | N[C@@H](Cc1ccc(O)c(I)c1)C(=O)O [3-Iodo-L-tyrosine] | 108 | 110 | 87.8 (inactive) | 88.9 (inactive)
14 | O=C1CSC(c2cccc(Br)c2)N1c1cc(Cl)ccc1O (stereo unspecified) | 102 | 96.5 | 94.8 (inactive) | 103 (inactive)
15 | COc1ccc(C2Sc3ccccc3N(CCN(C)C)C(=O)C2OC(C)=O)cc1 (stereo unspecified) [Diltiazem] | 104 | 107 | 92 (inactive) | 101 (inactive)
16 | NC(=NCc1ccccc1)NC(=O)c1nc(Cl)c(N)nc1N [Benzamil] | 99.9 | 99.9 | 98.7 (inactive) | 112 (inactive)
17 | CC(C)(C)C(=O)C(Oc1ccc(Cl)cc1)n1ccnc1 (stereo unspecified) [Climbazole] | 99.5 | 98.7 | 92.2 (inactive) | 99.3 (inactive)
18 | O=c1cc(-c2ccc(O)cc2)oc2cc(O)c(C3OC(CO)C(O)C(O)C3O)c(O)c12 (stereo unspecified) [Isovitexin] | 99.9 | 109 | 94.3 (inactive) | 88.1 (inactive)
19 | CC(C)NCC(O)COc1ccc(CC(N)=O)cc1 (stereo not drawn) [R(+)-Atenolol] | 98.9 | 109 | 90.9 (inactive) | 95.4 (inactive)
20 | COC(=O)C1=COC(C)C2CN3CCc4c([nH]c5ccccc45)C3CC12 (stereo unspecified) [Teterahydroalstonine] | 102 | 104 | 98.8 (inactive) | 88 (inactive)
21 | CC(=O)ONC1=c2ccccc2=NC1=C1C(=O)Nc2cc(Br)ccc21 | 55.8 | 51.1 | 116 (inactive) | 188 (active)
22 | O=C(O)Cc1nn(Cc2nc3cc(C(F)(F)F)ccc3s2)c(=O)c2ccccc12 | 98.1 | 90.1 | 93.4 (inactive) | 97.7 (inactive)
23 | CN(C)c1ccc(O)c2c1CC1CC3C(N(C)C)C(=O)C(C(N)=O)=C(O)C3(O)C(=O)C1=C2O.Cl (stereo unspecified) | 99.2 | 96.9 | 95.5 (inactive) | 91.5 (inactive)
24 | NCCCCC(NC(CCc1ccccc1)C(=O)O)C(=O)N1CCCC1C(=O)O (stereo unspecified) [Lisinopril] | 105 | 99.8 | 97.2 (inactive) | 98.8 (inactive)

Source: the supplement of paper PMC7156485
